# Source: PubChem
# PINK1 expr mod: PINK1 expression modulation; PINK1 immunofluorescence, high-content cytometry, 24 h; Potency, µM (titrated, usually from 76.6 µM), for inactives: at the highest dose activation (PINK1 increase), usual class: activators; hit rate 0.2% among 410,000; active means well fitted activation curve with a large enough effect; inconclusive means small, poorly fitted or top-dose-only effect; cell line not stated here; further: potency means the concentration at half of the fitted maximal effect; % of control where 0% means no effect; nearly all actives have a fitted effect of over 65% in size
#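 Readout is PINK1 immunofluorescence, quantified alongside mitochondrial, cell and nuclear markers by laser-scanning microplate cytometry. Cells from a stable line were exposed to compound titrations (5 concentrations) for 24 hours, with CCCP controls.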
# RORgamma inh: inhibitors of mouse ROR gamma transcriptional activity | Potency, µM (doses to about 53.6 µM), inactives show at the top dose activity change, negative = inhibition, hits mostly inhibitors | P51450 | Drosophila S2 Gal4-RORgamma UAS-luciferase reporter, 20 h | hit rate 5.4% among 310,000; further: potency means the concentration at half of the fitted maximal effect; on the % scale 0 is the no-effect control and ±100 the full control effect; nearly all actives have a fitted effect of over 60% in size
# Target sequence (P51450 whole entry, looked up, the tested form may be a part): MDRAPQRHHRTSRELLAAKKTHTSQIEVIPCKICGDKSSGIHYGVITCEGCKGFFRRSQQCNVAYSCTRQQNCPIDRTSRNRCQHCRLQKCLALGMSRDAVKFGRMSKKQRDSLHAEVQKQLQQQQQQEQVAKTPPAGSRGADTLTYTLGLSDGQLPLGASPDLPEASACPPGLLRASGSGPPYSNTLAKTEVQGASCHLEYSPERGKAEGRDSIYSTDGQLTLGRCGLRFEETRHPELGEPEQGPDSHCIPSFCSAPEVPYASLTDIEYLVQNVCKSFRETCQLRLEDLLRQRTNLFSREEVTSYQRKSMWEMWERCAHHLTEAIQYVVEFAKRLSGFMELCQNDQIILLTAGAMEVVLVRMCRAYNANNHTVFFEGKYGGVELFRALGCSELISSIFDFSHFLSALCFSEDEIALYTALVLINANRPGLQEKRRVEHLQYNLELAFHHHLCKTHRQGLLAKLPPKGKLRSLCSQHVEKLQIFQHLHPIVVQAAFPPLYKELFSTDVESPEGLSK
#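 ROR gamma transcriptional activity was tracked as Gal4-UAS luciferase output in stably transfected Drosophila Schneider cells, with compound added 1 hr before 700 uM copper sulfate induction and a 20 hr ambient-temperature incubation.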
# Epigenetic derep: derepresses silenced GFP reporter in murine cells. murine LDR cells, GFP reporter derepression, 30 h. Potency, µM (doses to about 53.9 µM), inactives show at the highest dose GFP activation, hits mostly activators. hit rate 0.2% among 280,000; further: potency means the concentration at half of the fitted maximal effect; % of control where 0% means no effect; nearly all actives have a fitted effect of over 60% in size
#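 Derepression of a silenced CMV-GFP reporter in murine LDR cells is scored by enumerating GFP-positive cells with a laser-scanning microplate cytometer after 30 hours of treatment at 37 C.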
# VP16 counter: inhibits Gal4-VP16 luciferase reporter, ROR gamma counter-screen. Drosophila S2 Gal4-VP16 UAS-luciferase, luminescence, 20 h. Potency, µM (doses to about 53.6 µM), inactives show at the top dose activity, negative = inhibition, actives largely listed as inhibitors. hit rate 3.5% among 310,000. AID 2546;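 further: Gal4-VP16 expression switched on by copper sulfate through the metallothionein promoter; potency means the concentration at half of the fitted maximal effect; on the % scale 0 is the no-effect control and ±100 the full control effect; nearly all actives have a fitted effect of over 50% in size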
# ClpP mod: qHTS Assay for Activators of ClpP | Potency, µM (titrated, usually from 57.5 µM), for the others: at the highest dose activity change, negative = active | hit rate 1.9% among 340,000 | ATP-dependent Clp protease proteolytic subunit (Bacillus subtilis (strain 168)), P80244 | purified B. subtilis ClpP, FRET peptide cleavage, 20 min | AID 651965, 2013; active means well fitted falling curve with a large enough effect; inconclusive means small, poorly fitted or top-dose-only effect; inactive means no such curve, though single readings can be large or run the other way; further: potency means the concentration at half of the fitted maximal effect; the source files actives as falling curves though it sought activators and does not explain the sign; nearly all actives have a fitted effect of over 65% in size
# Target sequence (P80244 whole entry, looked up): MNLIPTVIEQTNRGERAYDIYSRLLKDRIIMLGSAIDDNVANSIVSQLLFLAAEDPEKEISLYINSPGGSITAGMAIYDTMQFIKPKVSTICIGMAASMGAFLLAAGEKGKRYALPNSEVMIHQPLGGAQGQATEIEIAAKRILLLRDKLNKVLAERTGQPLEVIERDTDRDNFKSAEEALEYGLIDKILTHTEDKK
#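 Buffer: 100 mM Tris/HCl pH8, 100 mM KCl, 0.05% low protease BSA, 2.5% glycerol, 0.01% Tween-20. ClpP 10 microg/mL final; 20 min RT; delta FRET normalized to ADEP and DMSO controls.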
# Sfp inh: Sfp phosphopantetheinyl transferase inhibition. Q9F4F7. Biochemical Sfp PPTase activity, qHTS. Potency, µM, inactives show largest response in the series, negative = inhibition, hits mostly inhibitors. hit rate 3.5% among 310,000;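 further: the enzyme is Sfp with the accession as filed and its product quenches rhodamine fluorescence; potency means the concentration at half of the fitted maximal effect; 0% = enzyme reaction without inhibitor and -100% = no enzyme wells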
#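 Step 1, compound plus 15 nM Sfp-PPTase, 15 min, room temperature. Step 2, add rhodamine-CoA (5 uM) and BHQ-2-YbbR (12.5 uM). Step 3, read 525/598 nm fluorescence at 0 and 30 min.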
# Sfp inh conf: confirmation of Bacillus subtilis Sfp PPTase inhibitors; Sfp PPTase enzymatic assay, qHTS titration; Potency, µM (highest dose often 114 µM), inactives show top-dose activity change, negative = inhibition, usual class: inhibitors; hit rate 79% among 380; shares compounds with Sfp inh;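 further: potency means the concentration at half of the fitted maximal effect; plate controls were uninhibited Sfp reaction for no effect and no enzyme control for full effect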
# Sfp gel assay: Inhibits Bacillus subtilis Sfp phosphopantetheinyl transferase | hit rate 20% among 210 | Potency, µM, most hits filed as inhibitors | purified Sfp, gel-based phosphopantetheinylation read-out | shares compounds with Sfp inh;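 active means potency below 100 µM; inconclusive means dose-dependent response but potency above 100 µM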;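 further: band intensities scaled against SCH202676 control wells before curve fitting; potency is an IC50 for inhibitors of Sfp transfer activity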
# * = called active by the depositor; i = inactive; u = inconclusive; x = not tested or not shown; ! = a repeat was not active; [ ] = another dose, or the depositor's remark. This is a sample that favours compounds with a hit; in the whole collection about 8.1% have one here. Unless noted, the call rests on the fitted dose curve; in most records, active means well fitted curve in the direction sought with a large enough effect; inconclusive means small, poorly fitted or top-dose-only effect, or another doubt; inactive means no such curve, though single readings can be large; an effect the other way counts as inactive or inconclusive.
SMILES,PINK1 expr mod,RORgamma inh,Epigenetic derep,VP16 counter,ClpP mod,Sfp inh,Sfp inh conf,others
COc1cccc(NC(=O)C(=O)NCCc2csc(-c3ccc(C)cc3)n2)c1,3%,x,1%,x,-3%,x,x,
CCOc1ccccc1CNc1ccc(O)cc1,7%,-36%,42%,-10%[10 µM],-11%,10µM*,11µM*,Sfp gel assay=i
CCOC(=O)c1cccc(NC(=O)C2CCN(S(=O)(=O)c3c(C)noc3/C=C/c3ccc(C)cc3)CC2)c1,2%,x,2%,x,u,x,x,
Cc1ccccc1NC(=O)c1cc2ccccn2n1,1%,-74%,-2%,u,1%,3%,x,
CCc1ccc(CNc2ccc(O)cc2)cc1,15%,u,3%,u,-1%,11µM*,37µM*,Sfp gel assay=i
c1csc(-c2nc3ccccc3s2)c1,-1%,u,-1%,-10%,x,35µM*,47µM*,Sfp gel assay=u
CC(C)COC(=O)C(C)Nc1n[nH]c(=S)[nH]c1=O (stereo not drawn),1%,5%,-1%,-7%,x,22%,x,
O=C(O)c1ccc(S(=O)(=O)N[C@H](Cc2ccc(C(F)(F)F)cc2)C(=O)O)cc1,x,7%,x,4%,x,11%,x,
S=C(Nc1ccc(Cl)cc1)N1CCOCC1,-3%,x,x,x,-3%,x,x,
CC(=O)N=c1sc(S(N)(=O)=O)nn1C,4%,-6%,5%,-3%,1%,25µM*!,47µM*,Sfp gel assay=i
CCN(CC)c1ccc(NC(=O)Cn2cc3c(n2)CCC(C)C3)c(C)c1 (stereo not drawn),7%,-54%,-1%,11µM*,2%,-26%,x,
COc1cccc(NC(=O)CSC2=C(C#N)C(c3ccco3)C3=C(CCCC3=O)N2)c1 (stereo not drawn),5%,8%,-1%,-7%,-7%,7.9µM*,47µM*,Sfp gel assay=i
CCN1CCN(C(=S)c2ccc(O)cc2)CC1,2%,8%,5%,1%,1%,2.8µM*,8.3µM*,
O=C(Nc1nnc(COc2ccc(Cl)cc2)s1)c1cccs1,5%,-44%,0%,-21%,-2%,14µM*,24µM*,
COc1ccc(Br)cc1CNc1ccc(O)cc1,3%,8.9µM*,u,u,-8%,20µM*,u,Sfp gel assay=u
CCOC(=O)c1[nH]c2c(c1Cc1ccccc1OC)C(=O)CC(c1ccc(OCC)cc1)C2 (stereo not drawn),3%,x,8%,x,-1%,x,x,
CCOC(=O)c1ccccc1NC(=O)N1CCC(CN2CCOCC2)CC1,0%,x,0%,x,5%,x,x,
CCc1c(C)nc2cc(-c3cc(OC)cc(OC)c3)nn2c1N1CCCC1,u,7.1µM*,-2%,13µM*,-30%,16µM*,47µM*,
COC(c1ccc2c(c1)CN(C(=O)Cn1nc(C)c3ccccc3c1=O)CCO2)C1CCCCC1 (stereo not drawn),1%,x,x,x,x,x,x,
Cc1ccc(NC(=S)NC(=O)c2sc3ccccc3c2Cl)c(C(=O)O)c1,x,7.1µM*,0%,u,x,16µM*,53µM*,
COc1cc(/C=C2\CCCc3c2nc2ccccc2c3C(=O)O)cc([N+](=O)[O-])c1O,1%,-19%,x,-5%,x,12%,x,
O=C(CSc1nnc(-c2ccncc2)n1Cc1ccco1)OC1CCCCC1,1%[38.3 µM],10µM*,-1%,u,1%,14µM*,53µM*,Sfp gel assay=i
CCOc1ccc(CCNC(=O)c2c(C)oc3ncn(CC(C)C)c(=O)c23)cc1,4%,x,-1%,x,-3%,x,x,
CCc1c(C)nc2cc(-c3ccc(OC)c(OC)c3)nn2c1N1CCCC1,x,-45%,-7%,u,u,6.3µM*,u,
O=C(O)C(O)c1ccco1 (stereo not drawn),3%,-4%,-2%,1%,2%,45µM*,u,Sfp gel assay=i
SMILES,PINK1 expr mod,RORgamma inh,Epigenetic derep,VP16 counter,ClpP mod,Sfp inh,Sfp inh conf,others
O=C(NCc1ccco1)Nc1ccccc1Cl,0%,u,0%,32%,1%,9%,x,
O=C(Nc1ccc(F)cc1Cl)n1ncc2cc(Cl)ccc21,1%,x,-3%,x,0%,x,x,
CCN1C(=O)c2cccc3c(S(=O)(=O)N(C)C)ccc1c23,-1%,x,x,x,4%,x,x,
CN1C(=O)c2c(sc3c2CC(C)(C)SC3)N2CCN=C12,0%,11%,2%,-3%,u,u,x,
CCN(CCC(=O)O)c1ccc(/C=C/c2ccnc3ccccc23)cc1,0%,x,x,x,-3%,x,x,
N=c1c2c3c(sc2ncn1Cc1ccco1)CCCCC3,7%,-85%,0%,u,-1%,13µM*,-7%,Sfp gel assay=i
O=C(/C=C/c1ccc(Br)o1)NCc1ccccc1,-1%,13%,7%,28%,-6%,6.3µM*,17µM*,Sfp gel assay=i
Cc1ccc(NC(=S)N2CCC(c3ccc(C)cc3)C2)cc1 (stereo not drawn),2%,10µM*,0%,20µM*,-2%,32µM*,37µM*,Sfp gel assay=u
c1ccc(CSc2nnc(-c3ccco3)n2Cc2ccco2)cc1,-3%,u,-1%,u,1%,4µM*,33µM*,
CN(C)c1ccc(CNC(=O)CN2C(=O)c3cccnc3Oc3ccc(Cl)cc32)cc1,3%,x,-1%,x,-2%,x,x,
N#C/C(=C/c1ccc(N2CCOCC2)o1)c1ccc(Br)cc1,u,-91%,4µM*,5.6µM*,-3%,2.8µM*,12µM*,Sfp gel assay=6.2µM*
